From PubChem BioAssay (NCATS)
Records with an inconclusive call do not appear. Where a call stands in place of a potency, no number is given. A number with no mark means an inactive call. Calls of active or inactive are those of the source. Unless noted, calls come from the whole dose curve; as a rule, active = well fitted curve in the direction sought with a large enough effect; inconclusive = small, poorly fitted or top-dose-only effect, or another doubt; inactive = no such curve, though single readings can be large; an effect the other way counts as inactive or inconclusive.

Columns and labels:
[1] = qHTS to identify inhibitors of the type 1 interferon - major histocompatibility complex class I in skeletal muscle: primary screen against the NCATS Mechanism Interrogation Plate v5.0 (MIPE) Libary (AID 1347411); note: nearly all actives have a fitted effect of over 65% in size
Method in brief: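 Cells were genome-edited human myoblasts carrying a HiBit tag on endogenous HLA-B. They were treated with IFN-beta (4.0 ng/ml) and titrated compounds (top 46 uM) for 24 hrs before lytic HiBiT detection.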

[2] = biological target: Calcium and integrin-binding protein 1 (Homo sapiens) (UniProt Q99828); assay: Primary qHTS for Identification of Calcium Integrin Binding Protein 1 (CIB1) Competitor (AID 1508620);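 note: GST tagged CIB1 binding a fluorescein labelled alphaIIb integrin peptide tracer; top concentration of the series differs between compounds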
Chain of Calcium and integrin-binding protein 1 (Homo sapiens) (Q99828 whole entry, looked up): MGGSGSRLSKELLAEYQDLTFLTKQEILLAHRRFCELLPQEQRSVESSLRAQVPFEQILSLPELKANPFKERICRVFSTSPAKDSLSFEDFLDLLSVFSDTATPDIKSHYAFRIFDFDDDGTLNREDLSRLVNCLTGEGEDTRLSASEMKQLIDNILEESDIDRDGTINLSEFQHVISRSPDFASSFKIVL
Method in brief: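 Fluorescence polarization competition: GST-tagged CIB1 (1 uM final) preincubated with compound 15 min at room temperature, then FITC-labelled alphaIIb peptide (100 nM final) added. After 15 min at room temperature, polarization read at Ex 480/Em 540.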

[3] = Primary qHTS for small molecule stabilizers of the endoplasmic reticulum resident proteome: Secreted ER Calcium Modulated Protein (SERCaMP) assay (AID 1508630)
Method in brief: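 GLuc-SERCaMP-expressing SH-SY5Y cells, pretreated 16 h with compound, are challenged with thapsigargin to empty ER calcium stores; after 4 h, coelenterazine is added directly to the medium and luminescence is imaged.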

[4] = biological target: Cytochrome P450 2D6 (Homo sapiens) (UniProt P10635); assay: Cytochrome P450 family 2 subfamily D member 6 (CYP2D6) small molecule antagonists: luciferase biochemical (cell-free) qHTS assay (AID 1645840; active = well fitted curve in the direction sought with a large enough effect in the repeat runs; an effect the other way counts as inactive or inconclusive; note: nearly all actives have a fitted effect of over 55% in size; note: potency is the fitted concentration of half-maximal effect; for activity change, negative = inhibition: series mostly up to about 57 µM)
Chain of Cytochrome P450 2D6 (Homo sapiens) (P10635 whole entry, looked up): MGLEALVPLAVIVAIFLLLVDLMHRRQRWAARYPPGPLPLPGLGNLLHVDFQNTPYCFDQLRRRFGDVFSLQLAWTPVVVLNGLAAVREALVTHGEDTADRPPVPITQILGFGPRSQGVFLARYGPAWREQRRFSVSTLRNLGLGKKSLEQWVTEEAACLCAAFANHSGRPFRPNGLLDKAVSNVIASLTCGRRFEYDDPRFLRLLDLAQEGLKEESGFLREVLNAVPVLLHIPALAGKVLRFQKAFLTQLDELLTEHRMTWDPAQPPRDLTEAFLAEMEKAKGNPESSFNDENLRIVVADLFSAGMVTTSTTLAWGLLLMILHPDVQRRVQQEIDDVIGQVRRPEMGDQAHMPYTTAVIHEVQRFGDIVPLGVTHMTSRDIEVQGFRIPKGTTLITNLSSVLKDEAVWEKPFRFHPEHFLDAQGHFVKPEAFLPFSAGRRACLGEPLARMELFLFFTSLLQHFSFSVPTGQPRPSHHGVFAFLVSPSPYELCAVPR
Method in brief: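 P450-Glo luminescent screen: recombinant CYP2D6 enzyme–proluciferin substrate mix preincubated with compound 10 min at room temperature, then NADPH regeneration added for 1 h at room temperature. Detection reagent added for 20 min; luciferin light read as relative luminescence units.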

[5] = Counterscreen qHTS for small molecule stabilizers of the endoplasmic reticulum resident proteome: GLuc-NoTag assay (AID 1508627);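 note: SH-SY5Y cells given compound then 100 nM thapsigargin to empty ER calcium; series mostly up to about 76 µM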
Method in brief: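 SH-SY5Y cells stably expressing constitutively secreted GLuc without SERCaMP tag, exposed to compound for 19 hr, then to 100 nM thapsigargin for 4 hr at 37C. Medium luciferase was read by coelenterazine luminescence without lysis.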

[6] = Confirmatory qHTS for small molecule stabilizers of the endoplasmic reticulum resident proteome: Secreted ER Calcium Modulated Protein (SERCaMP) assay (AID 1508628);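 note: SH-SY5Y cells given compound 16 h then thapsigargin 100 nM for 4 h; series mostly up to about 76 µM; nearly all actives have a fitted effect of over 40% in size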
Method in brief: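 We seeded SH-SY5Y-GLuc-SERCaMP cells, added compounds (three concentrations in the primary run, eleven up to 76.6 uM in confirmation), incubated 16 h, depleted ER calcium with thapsigargin, and read luciferase 4 h later.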

[7] = Cell Viability qHTS for small molecule stabilizers of the endoplasmic reticulum resident proteome (AID 1508629); settings: cell viability counter-screen, 100 nM thapsigargin for final 4 h;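 note: human SH-SY5Y neuroblastoma cells carrying the GLuc-SERCaMP reporter; compound exposure about 46 h in total before the viability read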
[8] = biological target: Protein phosphatase 1D (Homo sapiens) (UniProt O15297); assay: RapidFire Mass Spectrometry qHTS Assay for Modulators of WT P53-Induced Phosphatase 1 (WIP1) (AID 1347424);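 note: amount of dephosphorylated VEPPL-S-QETFS peptide product formed by WIP1; series mostly up to about 63 µM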
Chain of Protein phosphatase 1D (Homo sapiens) (O15297 whole entry, looked up): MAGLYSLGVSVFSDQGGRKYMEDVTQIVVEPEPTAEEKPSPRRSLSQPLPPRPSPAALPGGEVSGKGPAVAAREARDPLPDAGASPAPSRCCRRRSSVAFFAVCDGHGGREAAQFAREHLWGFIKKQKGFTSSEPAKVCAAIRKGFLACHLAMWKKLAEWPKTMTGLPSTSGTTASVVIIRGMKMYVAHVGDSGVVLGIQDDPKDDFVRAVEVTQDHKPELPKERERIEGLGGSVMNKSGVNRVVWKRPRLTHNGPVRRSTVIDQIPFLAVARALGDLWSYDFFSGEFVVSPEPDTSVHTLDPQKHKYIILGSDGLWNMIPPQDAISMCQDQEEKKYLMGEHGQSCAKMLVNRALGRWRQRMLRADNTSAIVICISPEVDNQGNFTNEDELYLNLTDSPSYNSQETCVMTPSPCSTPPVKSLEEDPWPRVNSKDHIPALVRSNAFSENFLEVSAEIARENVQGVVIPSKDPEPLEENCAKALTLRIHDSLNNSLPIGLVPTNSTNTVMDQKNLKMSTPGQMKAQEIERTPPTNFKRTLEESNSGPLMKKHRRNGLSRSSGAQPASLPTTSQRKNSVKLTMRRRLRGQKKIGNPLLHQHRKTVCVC
Method in brief: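 10 nM WIP1 preincubated with compounds 1 hr at room temperature in pH 7.5 Tris buffer with 30 mM MgCl2, 1 mM TCEP; 2 uM VEPPL-pS-QETFS phosphopeptide for 5 min, formic acid quench; dephosphorylated product quantified by RapidFire MS against labelled standard.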

[9] = biological target: Protein phosphatase 1D (Homo sapiens) (UniProt O15297); assay: Rhodamine-PBP qHTS Assay for Modulators of WT P53-Induced Phosphatase 1 (WIP1) (AID 1347425)
Method in brief: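 The read-out is the change in Rhodamine-PBP fluorescence (f1 - f0, ex 525/em 598 nm) as Pi is released, read each minute for 11 min. Final reaction: 5 nM WIP1, 10 uM phosphopeptide VEPPL-pS-QETFS, 10 uM Rh-PBP, 50 mM Tris-HCl pH 7.5, 30 mM MgCl2. Compound was preincubated with enzyme for 1 hour at room temperature.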

[10] = Primary qHTS for inhibitors of La Crosse Virus (LACV) - induced cell death in SH-SY5Y cells (AID 1508616);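 note: top concentration of the series differs between compounds; higher means more rescue of cells from virus-induced death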
Method in brief: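 Readout was luminescence from ATPLite 1step added after a 6-day LACV infection (0.01 MOI) of SH-SY5Y cells that had received pin-transferred compound 24 hr after seeding.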

Which results are given for O=C(c1ccc(C(=O)N2CCC(N3CCCC3)CC2)c(Nc2ccccc2)c1)N1CCC(N2CCCC2)CC1?
Potency [1]: inactive; Potency [2]: inactive; Potency [3]: inactive

What does the source list for c1ccc(CNc2nc(N3CCOc4ccccc43)nc3c2CCCC3)cc1?
Potency [1]: inactive; Potency [2]: inactive; Potency [4]: 3.01 µM (active)

Which results are given for CNC(=O)[C@H](Cc1ccccc1)NC(=O)[C@H](CC(C)C)[C@H](CSc1cccs1)C(=O)NO?
Potency [1]: inactive; Potency [2]: inactive; Potency [3]: inactive; Potency [4]: inactive

For O=C1C(c2c(O)[nH]c3ccccc23)=Nc2ccccc21, which Potency [1] is on record?
Its Potency is “inactive”.

What about the Potency [2] of the same molecule?
The Potency was “inactive”.

What about the Potency [3] of the same molecule?
The Potency was “inactive”.

For NS(=O)(=O)c1cc(Cl)c(Cl)c(S(N)(=O)=O)c1, which Potency [1] is on record?
The Potency was “inactive”.

What about the Potency [5] of the same molecule?
Its Potency is “inactive”.

And the Potency [6]?
Its Potency is “inactive”.

What about the max response [7] of the same molecule?
Its max response is 21%.

What about the Potency [4] of the same molecule?
The Potency was “inactive”.

With COc1nccc(-c2c(-c3ccc(F)cc3)ncn2C2CCC(O)CC2)n1 (centres undefined) as the molecule, how does the Potency [1] read?
The Potency was “inactive”.

And the Potency [2]?
Its Potency is “inactive”.

And the Potency [3]?
Its Potency is “inactive”.

What does the source list for COC1CCC(C(=O)c2ccc3nc4c(cc3c2)CCCO4)CC1 (centres undefined)?
Potency [1]: inactive; Potency [2]: inactive; Potency [3]: inactive

What does the source list for Cc1nc2c([nH]1)CCN(C(=O)c1ccc(NC(=O)c3ccccc3-c3ccccc3)cc1)c1ccccc1-2?
Potency [1]: inactive; Potency [2]: inactive; Potency [4]: 4.77 µM (active)

Which Potency [1] does the source give for CC(=O)NCCC(=O)N[C@@H](CCC(N)=O)C(=O)N[C@@H](CO)C(=O)N[C@@H](CCC(N)=O)C(=O)N[C@@H](CCC(N)=O)C(=O)N[C@H](C(=O)N[C@@H](Cc1ccccc1)C(=O)N[C@]1(C)CCCCCCC=CCCC[C@@](C)(C(=O)N[C@@H](CCC(N)=O)C(=O)N[C@@H](CC(N)=O)C(N)=O)NC(=O)[C@H](CC(C)C)NC(=O)[C@H](CC(C)C)NC(=O)[C@@H](CCCNC(=N)N)NC(=O)[C@H](Cc2c[nH]c3ccccc23)NC(=O)[C@H](CC(C)C)NC(=O)[C@H](CC(N)=O)NC1=O)[C@H](C)O here?
Its Potency is “inactive”.

What about the Potency [2] of the same molecule?
Its Potency is “inactive”.

And the Potency [3]?
Its Potency is “inactive”.

For COC(=O)N1CCN(Cc2cccc(NC(=O)Nc3ccc(C)nc3)c2F)CC1, which Potency [1] is on record?
The Potency was “inactive”.

What about the Potency [2] of the same molecule?
The Potency was “inactive”.

And the Potency [3]?
Its Potency is “inactive”.

Which Potency [2] does the source give for CC(C)n1c(C=C[C@H](O)C[C@H](O)CC(=O)O)c(-c2ccc(F)cc2)c2ccccc21 here?
Its Potency is “inactive”.

Which activity change, negative = inhibition [2] does the source give for CO[C@H]1C=CO[C@@]2(C)Oc3c(C)c(O)c4c(O)c(c(C=NN5CCN(C)CC5)c(O)c4c3C2=O)NC(=O)C(C)=CC=C[C@H](C)[C@H](O)[C@@H](C)[C@@H](O)[C@@H](C)[C@H](OC(C)=O)[C@H]1C here?
Its activity change, negative = inhibition is -2.55% [at 12.4 µM].

Which Potency [1] does the source give for Cc1cn([C@@H]2C[C@@H](O)[C@H](CO)O2)c(=O)[nH]c1=O here?
The Potency was “inactive”.

And the Potency [3]?
Its Potency is “inactive”.

And the Potency [4]?
The Potency was “inactive”.

What does the source list for CN1C(=O)C(Cc2c[nH]c3ccccc23)NC1=S (centres undefined)?
Potency [1]: inactive; Potency [3]: inactive

With N=C1SC(=Cc2ccc(-c3ccc4c(c3)C(=O)NC4=O)o2)C(=O)N1c1ccc(Br)cc1 as the molecule, how does the Potency [2] read?
Its Potency is “inactive”.

For C[C@]12CCC3=C4CCC(=O)C=C4CC[C@@H]3[C@H]1CC[C@@]2(O)CC#N, which Potency [2] is on record?
The Potency was “inactive”.

What does the source list for O[C@@H](COc1cccc2ncccc12)CN1CCN(C2c3ccccc3[C@@H]3[C@H](c4ccccc42)C3(F)F)CC1 (some centres undefined)?
Potency [8]: inactive; outcome [9]: inactive; outcome [10]: inactive; Potency [2]: inactive; Potency [5]: inactive; Potency [3]: inactive

With CC(C)=CCCC(C)=CCCC(C)=CCCC(C)=CCCC(C)=CCCC(C)=CCCC(C)=CCCC(C)=CCCC(C)=CCO as the molecule, how does the Potency [2] read?
The Potency was “inactive”.

And the Potency [5]?
The Potency was “inactive”.

What about the Potency [6] of the same molecule?
Its Potency is “inactive”.

And the max response [7]?
The max response was 2.98%.

For CO[C@H]1/C=C\O[C@@]2(C)Oc3c(C)c(O)c4c(O)c(c5c(nc6cc(C)ccn65)c4c3C2=O)NC(=O)C(C)=CC=C[C@H](C)[C@H](O)[C@@H](C)[C@@H](O)[C@@H](C)[C@H](OC(C)=O)[C@H]1C, which Potency [2] is on record?
Its Potency is “inactive”.

For CO[C@H]1O[C@@H]2O[C@@]3(C)CC[C@@H]4[C@@H](C)CC[C@@H]([C@H]1C)[C@@]24OO3, which Potency [2] is on record?
The Potency was “inactive”.
